Assay results published in ChEMBL document CHEMBL3988442, “University of Dundee, Small-Polar-MMV Screening Library” (2021).

Target: T1, Aspartate--tRNA(Asp/Asn) ligase (Mycobacterium tuberculosis (strain ATCC 25618 / H37Rv)) (UniProt P9WFW3)
T1 sequence (whole entry): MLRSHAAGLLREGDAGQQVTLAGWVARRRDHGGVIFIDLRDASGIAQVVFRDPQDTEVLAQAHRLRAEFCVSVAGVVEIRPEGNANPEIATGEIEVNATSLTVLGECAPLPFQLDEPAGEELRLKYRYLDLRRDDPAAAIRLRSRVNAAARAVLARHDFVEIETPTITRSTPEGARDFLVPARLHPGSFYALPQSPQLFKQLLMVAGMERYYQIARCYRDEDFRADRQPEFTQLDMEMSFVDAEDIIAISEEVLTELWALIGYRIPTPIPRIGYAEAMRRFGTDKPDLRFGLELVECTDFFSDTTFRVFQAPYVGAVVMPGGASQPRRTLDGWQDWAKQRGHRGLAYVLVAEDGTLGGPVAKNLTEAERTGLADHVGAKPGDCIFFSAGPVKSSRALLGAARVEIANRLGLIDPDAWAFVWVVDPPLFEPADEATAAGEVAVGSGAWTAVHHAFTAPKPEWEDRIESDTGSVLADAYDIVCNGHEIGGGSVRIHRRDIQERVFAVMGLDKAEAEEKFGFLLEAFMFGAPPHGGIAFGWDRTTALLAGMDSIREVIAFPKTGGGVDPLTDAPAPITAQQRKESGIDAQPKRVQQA
Experiment: Assay for Asp RNA synthetase-1 from Mycobacterium tuberculosis
Assay type: functional
Parameters: scale not given: in the data most compounds retested in dose-response had high values
Conditions: 30 µM

Row | SMILES | Percent Effect
1 | CNC(=O)[C@@]12CCO[C@@H]1CCN(S(=O)(=O)c1cccnc1)C2 | 0.229%
2 | Cc1ccc(C(=O)N2CCCC2c2nnc3n2CCCCC3)o1 (stereo not given) | -0.223%
3 | CC(NC(=O)CCC(=O)c1cccs1)c1nnc2n1CCCCC2 (stereo not given) | 3.67%
4 | COC[C@@]12CC[C@@H](N3CCOCC3)C[C@H]1CCN(c1ncccn1)C2 | -4.45%
5 | CC(C)C(NC(=O)NCC1(CO)CC1)c1nnc2n1CCC2 (stereo not given) | -3.28%
6 | COc1cc(NC(=O)c2cc(C)sc2C)c(C(=O)N(C)C)cc1OC | 7.46%
7 | CSCC(=O)N1CCCN(c2ccccc2C)CC1 | 0.55%
8 | CCn1c(C)nnc1CN(C)C1CCN(CCn2cccn2)C1 (stereo not given) | 1.41%
9 | Cn1ccnc1CC1CCCN(C(=O)Nc2cccn(C)c2=O)C1 (stereo not given) | 2.75%
10 | CC(C)(C)NC(=O)NC(=O)CNC(C)(C)c1ccc2c(c1)OCCO2 | 0.459%
11 | CC(c1cccnc1)N(C)Cc1csc(-c2ccccn2)n1 (stereo not given) | -4.49%
12 | CN(C)C(=O)[C@@H]1C[C@@H]2CCN(Cc3nccs3)C[C@@H]2O1 | 1.05%
13 | CC(=O)Nc1nc(C(=O)NC(C)c2ccc(F)cc2)cs1 (stereo not given) | -3.46%
14 | O=C(COCC1CC1)N1CCCC(n2ccnc2)C1 (stereo not given) | 0.946%
15 | Cn1cccc1C(=O)N1CCN(CC2CC2)c2ncccc2C1 | 2.01%
16 | Cc1cc(C)n(-c2cncc(NCCNC(=O)C(C)C)n2)n1 | 8.76%
17 | CC(=O)NCC(=O)N1CCn2cc(CN3CCN(C)CC3)nc2C1 | 1.6%
18 | Cc1nn(C)c(C)c1CNC1CCOc2ccccc21 (stereo not given) | -0.466%
19 | CC(=O)N(C)c1nc(CN2CCOC(Cn3cc(C)cn3)C2)cs1 (stereo not given) | -3.86%
20 | CN(C)C(=O)C1CCCN1CCCNC(=O)c1ccccc1F (stereo not given) | 7.07%

Row | SMILES | Percent Effect
21 | CNS(=O)(=O)Cc1ccc(CNc2cncc(-n3cccn3)n2)cc1 | -0.637%
22 | CC(C)c1nnc2n1CCN(C(=O)CN1CCc3sccc3C1)C2 | -0.1%
23 | Cc1csc(N2CCN(CC(=O)Nc3c(C)n[nH]c3C)CC2C)n1 (stereo not given) | 2.07%
24 | CN(Cc1ncc(C(C)(C)C)o1)C1CCCN(c2cccnn2)C1 (stereo not given) | 0.143%
25 | N#Cc1ccnc(N2CCN(CC(O)c3cccc(F)c3)CC2)c1 (stereo not given) | 1.79%
26 | O=C(NCCCn1ccnc1)N1CCN(c2cccs2)CC1 | -0.0463%
27 | Cc1nc(C)c(CC(=O)Nc2nnc(C)s2)c(=O)[nH]1 | -2.12%
28 | Cc1nnc(N2CCCC3(CN(Cc4ccc(C)s4)CCO3)C2)o1 (stereo not given) | 0.479%
29 | CCOC(C)c1nc(CN2CCC(CNC(C)=O)CC2)cs1 (stereo not given) | -2.51%
30 | CC(=O)N1CC(=O)N(c2cnn(C)c2)CC12CCN(CC1CC1)C2 (stereo not given) | 4.21%
31 | COCCC(=O)N1CC2(CCN(Cc3ccoc3)C2)C1 | 5.6%
32 | COCC(=O)N1CCCC1c1ccnc(Nc2cnccn2)n1 (stereo not given) | 0.0744%
33 | CC1COCCN1Cc1nc(-c2cccc(Br)c2)no1 (stereo not given) | 4.5%
34 | Cc1cnn(CC2CCCN2C(=O)CCCc2nc(C)no2)c1 (stereo not given) | -0.389%
35 | c1cnc(N2CCOCC3(CCCN(CC4CC4)C3)C2)cn1 (stereo not given) | 0.0873%
36 | c1cnnc(N2CCCC2CNCc2cc[nH]n2)c1 (stereo not given) | -3.63%
37 | CCc1cc(C)c(C(=O)N2CCCC2CC(=O)c2cnn(C)c2)o1 (stereo not given) | -2.02%
38 | CN(CCCNC(=O)N1CCCC1c1ccsc1)c1ccccn1 (stereo not given) | -3.28%
39 | Cc1nc(C)n(C2CCCN(C(=O)c3ccc(F)cc3F)C2)n1 (stereo not given) | -6.88%
40 | O=C(CN1CCOC(Cn2cccn2)C1)Nc1nccs1 (stereo not given) | -4.87%
